{"source": "PubChem BioAssay AID1347383", "about": "(Zoeller Lab, School of Medicine, Boston University, 2020)", "note": "Active and inactive are the calls of the source.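 How the source made its calls: active means cell survival after UV exposure 2 SD above solvent-only control wells at 10 µM, confirmed on one or two repeats; inactive means the rest.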"}
{"experiment": "cell survival after pyrene fatty acid photosensitization – ZR-82 cells, Analyticon library, screen 2, phospholipid biosynthesis inhibitor project, primary screen (AID 1347383);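 further: survival reflects blocked phospholipid synthesis cutting uptake of the phototoxic fatty acid; compound and fatty acid exposure 3 h then viability read next day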", "settings": "ZR-82 CHO cells, pyrene-fatty acid UV killing, CellTiter Blue; at 10 µM; peroxisome-deficient CHO-K1 variant; with DGAT-1, DGAT-2 and ACAT inhibitors"}
{"smiles": "O=C1c2c(O)cc(O)cc2O[C@@H](c2ccc(O)cc2)[C@@H]1O", "outcome": "inactive"}
{"smiles": "COc1c2c(c(OC)c3oc(=O)ccc13)OC(C)(C)C(O)C2O", "note": "(centres undefined)", "outcome": "inactive"}
{"smiles": "CC/C=C/C=C/C1(C)OC(=O)C(C(C)=O)=C1O", "note": "(centres undefined)", "outcome": "inactive"}
{"smiles": "C/C=C/C1=C(Cl)C(=O)[C@@H](O)[C@@]1(O)C(=O)OC", "outcome": "inactive"}
{"smiles": "COc1ccc(Cc2nccc3cc(OC)c(OC)cc23)cc1OC", "outcome": "inactive"}
{"smiles": "COc1cc(CC(C)C(C)Cc2ccc(O)c(O)c2)ccc1O", "note": "(centres undefined)", "outcome": "inactive"}
{"smiles": "Cc1c(O)cc(O)c2c1OC(c1ccccc1)CC2=O", "note": "(centres undefined)", "outcome": "inactive"}
{"smiles": "C/C=C(/C)C(=O)OC1C2OC2C2(CO2)C2C3OC(=O)C(C)C3CCC12C", "note": "(centres undefined)", "outcome": "inactive"}
{"smiles": "CC1(O)CC(C)(O)C2=C(O1)C(=O)c1ccccc12", "note": "(centres undefined)", "outcome": "inactive"}
{"smiles": "CC(C(=O)CCCCC(O)C(C)O)C(=O)N1C=CCC1", "note": "(centres undefined)", "outcome": "inactive"}
{"smiles": "C=C[C@@]1(C)CCC2=C(C1)C(=O)CC1[C@](C)(C(=O)O)CCC[C@]21C", "note": "(some centres undefined)", "outcome": "inactive"}
{"smiles": "O=C(CCc1ccccc1)C[C@@H](O)CCc1ccccc1", "outcome": "inactive"}
{"smiles": "Nc1ccccc1CCCCCCC(=O)O", "outcome": "inactive"}
{"smiles": "COc1cc(OC)c2c(c1Cl)OC1(C(=O)C=C(O)C=C1C)C2=O", "note": "(centres undefined)", "outcome": "inactive"}
{"smiles": "CC(Cc1ccc(O)c(O)c1)C(C)Cc1ccc(O)c(O)c1", "note": "(centres undefined)", "outcome": "inactive"}
{"smiles": "CC1(C)C2CC[C@]3(C)C(C(=O)C=C4[C@H]5C[C@@](C)(C(=O)O)CC[C@]5(C)CC[C@]43C)[C@@]2(C)CC[C@@H]1O", "note": "(some centres undefined)", "outcome": "inactive"}
{"smiles": "COC(=O)C1C(O)CCC2CN3CCc4c([nH]c5ccccc45)C3CC21", "note": "(centres undefined)", "outcome": "inactive"}
{"smiles": "CC(=O)C(C)C(O)C(C)c1ccc(CO)cc1/C=C/CO", "note": "(centres undefined)", "outcome": "inactive"}
{"smiles": "CC(C)=CCc1c(O)cc2oc3cc(C)cc(O)c3c2c1C", "outcome": "inactive"}
{"smiles": "O=C(/C=C/c1ccc(O)cc1)c1ccc(O)cc1O", "outcome": "inactive"}
{"smiles": "CC(C)=CCCC1(C)C=Cc2c(c(C)cc3c2[nH]c2ccccc23)O1", "note": "(centres undefined)", "outcome": "inactive"}
{"smiles": "C=C(COC(=O)C(C)C)C1Oc2cc(C(C)=O)ccc2C1OC(=O)C(C)C", "note": "(centres undefined)", "outcome": "inactive"}
{"smiles": "C=C1C2=C(C(=O)N1OC)[C@H](O)[C@](C)(O)[C@H](CCCCC)O2", "outcome": "inactive"}
{"smiles": "COc1cc2c(c(OC)c1OC)-c1ccc(OC)c(=O)cc1[C@@H](NC(C)=O)CC2", "outcome": "inactive"}
{"smiles": "CCC(C)C1NC(=O)C(Cc2ccccc2)NC(=O)C(CCCCCC(=O)C(O)CO)NC(=O)C2CCCCN2C1=O", "note": "(centres undefined)", "outcome": "inactive"}
{"smiles": "CO[C@H]1c2cc(C(C)C)c(O)c(O)c2[C@@]23CCCC(C)(C)C2[C@@H]1OC3=O", "note": "(some centres undefined)", "outcome": "inactive"}
{"smiles": "CS/C=C/C(=O)O[C@@H]1CCC2=CC(=O)C(=C(C)C)C[C@]2(C)[C@H]1C", "outcome": "inactive"}
{"smiles": "O=C1c2cccc(O)c2C(=O)c2c(O)cccc21", "outcome": "inactive"}
{"smiles": "COc1ccc(/C=C/C(=O)O)cc1OC", "outcome": "inactive"}
{"smiles": "CC[C@]12CCCN3CCc4c(n(c5ccccc45)C(=O)C1)[C@@H]32", "outcome": "inactive"}
{"smiles": "C=C(CO)C1Cc2c(ccc3c(=O)c4c(oc23)COc2cc(O)c(OC)cc2-4)O1", "note": "(centres undefined)", "outcome": "inactive"}
{"smiles": "C=C1CCc2occ(C)c2[C@H]2[C@H]1[C@@]13O[C@@]1(C[C@@H](C)[C@H]3OC(C)=O)[C@H]1O[C@@]21C", "outcome": "inactive"}
{"smiles": "C[C@@H]1C[C@@H](O)C2[C@@](C)(CO)CCC[C@]2(C)[C@@]1(O)CCc1ccoc1", "note": "(some centres undefined)", "outcome": "inactive"}
{"smiles": "COc1cc(CCc2ccc(OCC(O)C(C)(C)O)cc2)cc2c1OCO2", "note": "(centres undefined)", "outcome": "inactive"}
{"smiles": "COc1cc(O)cc2c1C(=O)CC(c1ccccc1)O2", "note": "(centres undefined)", "outcome": "inactive"}
{"smiles": "CC(C)=CCc1c2c(c(O)c3c(=O)c(-c4ccc(O)c(O)c4)coc13)C=CC(C)(C)O2", "outcome": "inactive"}
{"smiles": "CCCCCCCC(=O)C(C)NC(=O)CCC(=O)O", "note": "(centres undefined)", "outcome": "inactive"}
{"smiles": "Oc1cc(O)cc(CCCCCCCCCCc2cc(O)cc(O)c2)c1", "outcome": "inactive"}
{"smiles": "C=C[C@H](/C=C\\c1ccc(O)cc1)c1ccc(O)cc1", "outcome": "inactive"}
